# According to PubChem BioAssay (NCATS):
# Results filed as inconclusive are left out. Entries that show only a call come without a potency. Active and inactive are the calls of the source. Unless noted, the call rests on the fitted dose curve; in most records, active means well fitted curve in the direction sought with a large enough effect; inconclusive means small, poorly fitted or top-dose-only effect, or another doubt; inactive means no such curve, though single readings can be large; an effect the other way counts as inactive or inconclusive.
# Assays:
# [1] = qHTS for Inhibitors of Plasmodium falciparum (HB3) proliferation (AID 504318); further: nearly all actives have a fitted effect of over 60% in size
# Summary of the method: (§1)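 Erythrocytes infected with P. falciparum line (0.3% parasitemia, 2.5% hematocrit final) incubated with compounds 72 h at 37 °C, 5% CO2; SYBR Green lysis buffer added, fluorescence read next day. Normalized to 0.29 uM artemisinin and DMSO.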
# [2] = qHTS for Inhibitors of Plasmodium falciparum (CP250) proliferation (AID 504320)
# Summary of the method: as §1
# [3] = target: Atrial natriuretic peptide receptor 1 (Homo sapiens) (UniProt P16066); assay: Natriuretic polypeptide receptor (hNpr1) antagonism - Pilot CMLD screen (AID 1347052; calls by dose curve;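 further: cGMP level read as GloSensor luciferase luminescence after agonist stimulation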)
# Potency means the concentration at half of the fitted maximal effect.
# Sequence of Atrial natriuretic peptide receptor 1 (Homo sapiens) (P16066 whole entry, looked up): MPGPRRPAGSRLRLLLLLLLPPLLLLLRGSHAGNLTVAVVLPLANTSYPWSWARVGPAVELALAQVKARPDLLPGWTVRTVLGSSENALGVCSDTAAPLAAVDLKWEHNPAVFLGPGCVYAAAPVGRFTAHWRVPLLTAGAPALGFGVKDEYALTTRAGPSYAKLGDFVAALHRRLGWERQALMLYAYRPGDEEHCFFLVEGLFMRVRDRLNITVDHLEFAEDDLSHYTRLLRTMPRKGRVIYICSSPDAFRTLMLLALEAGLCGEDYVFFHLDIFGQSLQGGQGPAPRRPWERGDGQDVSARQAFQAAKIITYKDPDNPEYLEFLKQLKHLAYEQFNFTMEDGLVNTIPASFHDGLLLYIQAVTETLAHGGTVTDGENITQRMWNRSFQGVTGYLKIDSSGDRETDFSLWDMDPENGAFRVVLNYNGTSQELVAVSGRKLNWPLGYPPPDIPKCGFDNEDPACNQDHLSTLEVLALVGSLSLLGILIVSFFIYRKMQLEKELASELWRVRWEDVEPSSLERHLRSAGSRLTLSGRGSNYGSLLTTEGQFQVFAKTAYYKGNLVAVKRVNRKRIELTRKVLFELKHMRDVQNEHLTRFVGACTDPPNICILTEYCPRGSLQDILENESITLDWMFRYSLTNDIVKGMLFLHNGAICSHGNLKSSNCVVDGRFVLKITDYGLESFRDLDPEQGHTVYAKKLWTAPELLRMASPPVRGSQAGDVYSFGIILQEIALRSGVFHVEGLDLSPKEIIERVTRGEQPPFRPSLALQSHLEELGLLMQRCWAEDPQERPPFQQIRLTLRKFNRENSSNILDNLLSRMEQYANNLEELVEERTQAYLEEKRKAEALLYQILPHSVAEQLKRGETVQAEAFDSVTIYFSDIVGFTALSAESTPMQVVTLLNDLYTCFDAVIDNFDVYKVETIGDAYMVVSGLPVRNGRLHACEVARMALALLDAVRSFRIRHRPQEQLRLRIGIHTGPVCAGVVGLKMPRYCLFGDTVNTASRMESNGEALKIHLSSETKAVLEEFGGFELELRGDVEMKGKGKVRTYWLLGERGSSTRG
SMILES,Potency [1],Potency [2],Potency [3]
C[C@@H]1CC[C@H]2C(=O)O[C@@H](COc3ccc(C(C)(C)C)cc3)CN2[C@@H]1c1ccc(Br)cc1,1690 nM (active),1510 nM (active),inactive
COC(=O)C1=C[C@H]([C@@H](C)[C@H](OC)c2ccccc2Br)[C@H]2c3ccccc3O[C@@H]12,inactive,inactive,inactive
CC(Nc1oc(-c2ccccc2)nc1-c1cccc2ccccc12)c1ccccc1 (centres undefined),inactive,inactive,inactive
C[C@@H]1CC[C@H]2C(=O)O[C@@H](Cc3ccccc3)CN2[C@@H]1c1ccc(Br)cc1,inactive,inactive,inactive
C[C@H]1C[C@@H](C)O[C@@]2(C1)C(=O)N(Cc1ccccc1C(F)(F)F)c1ccccc12,,inactive,inactive
O=C1N(Cc2ccccc2C(F)(F)F)c2ccccc2[C@@]12O[C@H](COc1ccccc1)CC1=C2CCC1,,inactive,inactive
CC(C)=CCN1C(=O)[C@]2(O[C@H](COc3ccccc3)CC3=C2CCC3)c2ccccc21,1690 nM (active),,inactive
CCN1C(=NCCc2c[nH]c3ccccc23)NC(c2cccc(F)c2)C(C(=O)OC)=C1C (centres undefined),inactive,inactive,inactive
CC(C)(C)c1ccc(O[C@@H]2[C@H](O)CO[C@@H]2C=CC#Cc2ccccc2)cc1,,inactive,inactive
COC(=O)C1=C(C)N(Cc2ccccc2)C(=NCCc2c[nH]c3ccccc23)NC1c1cccc(F)c1 (centres undefined),inactive,inactive,inactive
C#CCN1C(=O)[C@]2(O[C@H](COc3ccccc3)CC3=CCCC32)c2c(Br)cccc21 (some centres undefined),inactive,,inactive
O=C1N(Cc2ccc(Br)cc2)c2cccc(Br)c2[C@@]12O[C@H](COc1ccccc1)CC1=CCCC12 (some centres undefined),,inactive,inactive
CCN1C(=NCCc2ccccn2)NC(c2cccs2)C(C(=O)OC)=C1C (centres undefined),inactive,inactive,inactive
COC(=O)c1ccc(CN2C(=O)[C@@]3(CC(C)=CC[C@@H](COc4ccccc4)O3)c3c(Br)cccc32)cc1,1510 nM (active),,inactive
COC(=O)C1=C(C)N(Cc2ccccc2)C(=O)NC1CCc1ccccc1 (centres undefined),inactive,inactive,inactive
CCN1C(=NCc2ccccc2)NC(c2cccc(C(F)(F)F)c2)C(C(=O)OC)=C1C (centres undefined),inactive,inactive,inactive
COc1ccc2c(c1)C[C@@H](C)O[C@]21C(=O)Nc2ccccc21,inactive,,inactive
CCN1C(=S)NC(c2cccs2)C(C(=O)OC)=C1C (centres undefined),inactive,inactive,inactive
C=CCN=C1NC(c2cccc(C(F)(F)F)c2)C(C(=O)OC)=C(C)N1CC (centres undefined),inactive,inactive,inactive
CC1=CC[C@@H](COc2ccccc2)O[C@@]2(C1)C(=O)N(Cc1ccccc1C(F)(F)F)c1cccc(Br)c12,1690 nM (active),,inactive
COC(=O)C1=C(C(=O)OC)[C@@H]2N(CC=C(C)C)c3ccccc3[C@@]23CCC(=O)N(Cc2cccc(C(F)(F)F)c2)C3=N1,2940 nM (active),,inactive
C[C@H]1Cc2c(COc3ccccc3)nc3c(c2CO1)CN(C(=O)c1cc(I)ccc1F)CC3,,inactive,inactive
COC(=O)C1=C(C(=O)OC)[C@@H]2N(Cc3ccccc3)c3ccccc3[C@@]23CCC(=O)N(CC2CC2)C3=N1,3290 nM (active),,inactive
C=CCN1C(=O)CC[C@@]23C1=NC(C(=O)OC)=C(C(=O)OC)[C@@H]2N(CC=C)c1ccccc13,inactive,inactive,2370 nM (active)
O=C1N(Cc2ccc(F)cc2)c2ccccc2[C@@]12O[C@H](COc1ccccc1)CC1CCCC12 (some centres undefined),inactive,inactive,inactive
CCN1C(=NCc2ccc3c(c2)OCO3)NC(c2ccccc2)C(C(=O)OC)=C1C (centres undefined),inactive,,inactive

SMILES,Potency [1],Potency [2],Potency [3]
c1ccc(CNc2oc(-c3ccccc3)nc2-c2cccc3ccccc23)cc1,3290 nM (active),,inactive
COC(=O)C1=C(C(=O)OC)[C@@H]2N(C)c3ccccc3[C@@]23C[C@@H](CO)N(C(=O)NC2CCCC2)C3=N1,1900 nM (active),,inactive
CCN1C(N(C)CCc2c[nH]c3ccccc23)=NC(c2cccc(C(F)(F)F)c2)C(C(=O)OC)=C1C (centres undefined),inactive,inactive,inactive
COC(=O)CCC(=O)N1C2=NC3=C(C(=O)N(Cc4ccc5c(c4)OCO5)C3=O)C3N(C)c4ccccc4[C@]23C[C@H]1CO (some centres undefined),,inactive,inactive
COc1ccc2c(c1)CO[C@H]([C@H](O)CO)[C@H]2C=CC#Cc1ccc(C(C)(C)C)cc1,inactive,inactive,inactive
C=CC[C@H]1C(=O)N2[C@@H](C[C@@H](C)[C@@H]2c2ccccc2)[C@@H](CC=C)C(=O)N2[C@H]1C[C@@H](C)[C@@H]2c1ccccc1,,inactive,inactive
COc1cccc([C@H]2NC(=O)C[C@@H]3C[C@@H](C)[C@@H](c4cccc(OC)c4)N3C(=O)C=CC[C@@H]2C)c1,,inactive,inactive
CC(CCN1CCc2nc(-c3ccccc3)c(-c3ccccc3)cc2C1)=NO[C@H](C)CN1CCCCc2nc(C)c(C)cc21,,inactive,inactive
CC1=CC[C@@H](COc2ccccc2)O[C@@]2(C1)C(=O)N(Cc1ccc(Br)cc1)c1ccccc12,,inactive,inactive
CCOC(=O)CN1C(=O)[C@@]2(CC(C)=CC[C@@H](COc3ccccc3)O2)c2ccccc21,,inactive,inactive
N#Cc1ccc2c(c1)C[C@]1(CCCCN3C(=O)c4ccccc4C3=O)OC3=C(C(=O)OC4(CCCCC4)C3)[C@H]2O1,,inactive,inactive
C#CCN1C(=O)[C@]2(O[C@H](COc3ccccc3)CC3=C2CCC3)c2ccccc21,,inactive,inactive
COc1cc2c(cc1OC)[C@@H]1O[C@](c3ccsc3)(C2)OC2=C1C(=O)CC(C)(C)C2,,inactive,inactive
COC(=O)c1ccc(CN2C(=O)[C@@]3(CC(C)=C[C@@H](COc4ccccc4)O3)c3ccccc32)cc1,,inactive,inactive
Oc1c(CN2CCOCC2)cc2c(c1-c1c(O)c(CN3CCOCC3)cc3c1CCCC3)CCCC2,,inactive,inactive
Cc1cc2c(c(=O)n1Cc1ccccc1)[C@H]1O[C@](c3ccsc3)(Cc3cc(C#N)ccc31)O2,,inactive,inactive
COc1ccc([C@]23Cc4cc(OC)c(OC)cc4[C@H](O2)c2c(cc(C)n(Cc4ccccc4)c2=O)O3)cc1,,inactive,inactive
C=CC[C@@]1(c2ccccc2)Oc2ccccc2-c2nc3ccccc3nc21,,inactive,inactive
C[C@@H]1[C@@H](c2ccccc2)c2cc3ccccc3nc2-c2nc3ccccc3cc2[C@H]1C(=O)N1CCCC1,,inactive,inactive
N#Cc1ccc2c(c1)C[C@]1(CCCCN3C(=O)c4ccccc4C3=O)Oc3c(c(=O)oc4ccc(F)cc34)[C@@H]2O1,,inactive,inactive
O=C1Nc2ccccc2[C@@]12O[C@H](COc1ccccc1)CC1=C2CCC1,,inactive,inactive
COc1cccc([C@@H]2Oc3ccc(Br)cc3C[C@@H]2OC(=O)Nc2cc(OC)c(OC)c(OC)c2)c1,,inactive,inactive
CCOC(=O)CN1C(=O)[C@]2(O[C@H](COc3ccccc3)CC3=C2CCC3)c2ccccc21,,inactive,inactive
COC(=O)CC=C[C@@H](C)[C@@H](C=NOC[C@H]1O[C@H](c2ccccc2)C=C[C@H]1Oc1ccc(OC)cc1)N[S+](=O)([O-])c1ccc(C)cc1,,inactive,inactive
COC1=C[C@H](C(=O)NC2CCN(Cc3ccccc3)CC2)[C@H](C)[C@@H](c2ccccc2)CC1=O,,inactive,inactive
COc1cccc([C@H]2NC(=O)CC=C[C@H](C)[C@@H](c3cccc(OC)c3)NC(=O)CC=C[C@H]2C)c1,,inactive,inactive
